Experimental data from the supplement of paper PMC11006884.
About 6,500 targets were measured; listed, in parts, are those with a hit and a random draw of the rest. About 2% of all pairs of compound and target were hits.

What follows are targets tested with COC(=O)C#Cc1ccccc1 [methyl 3-phenylpropiolate] (assay: log2 ratio of iodoacetamide-alkyne labeling of the cysteine site, DMSO over compound (competition); higher = stronger covalent engagement of the cysteine by the compound, active = 1 or more). Conditions: 500 µM; treatment time 1 h; system: HEK293T cell lysate.
Method in brief: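 HEK293T lysate (2 mg/mL) was treated with DMSO or electrophile (500 µM, 1 h, ambient temperature), then iodoacetamide alkyne (1 h), clicked to sCIP-TMT reagents, pooled, trypsin-digested overnight at 37 °C, streptavidin-enriched and acid-eluted. Peptides were run on Orbitrap Eclipse LC-MS/MS with FAIMS and quantified in FragPipe. The log2 competition ratio per cysteine is mean control-channel over mean compound-channel reporter intensity. Duplicate channels and three replicates were used, and cysteines quantified in only one replicate were excluded.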

Sequence of UniProt Q9BQ69 (Q9BQ69 whole entry, looked up): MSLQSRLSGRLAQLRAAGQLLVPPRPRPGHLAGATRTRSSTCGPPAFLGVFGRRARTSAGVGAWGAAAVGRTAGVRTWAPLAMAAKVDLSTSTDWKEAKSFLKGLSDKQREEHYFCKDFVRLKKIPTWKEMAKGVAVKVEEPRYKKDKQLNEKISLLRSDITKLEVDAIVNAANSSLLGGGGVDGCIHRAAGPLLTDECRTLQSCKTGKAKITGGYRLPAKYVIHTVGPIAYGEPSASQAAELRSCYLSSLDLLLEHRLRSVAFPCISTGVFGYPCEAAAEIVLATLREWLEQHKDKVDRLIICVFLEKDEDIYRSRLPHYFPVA
Sequence of UniProt Q86VP6 (Q86VP6 whole entry, looked up): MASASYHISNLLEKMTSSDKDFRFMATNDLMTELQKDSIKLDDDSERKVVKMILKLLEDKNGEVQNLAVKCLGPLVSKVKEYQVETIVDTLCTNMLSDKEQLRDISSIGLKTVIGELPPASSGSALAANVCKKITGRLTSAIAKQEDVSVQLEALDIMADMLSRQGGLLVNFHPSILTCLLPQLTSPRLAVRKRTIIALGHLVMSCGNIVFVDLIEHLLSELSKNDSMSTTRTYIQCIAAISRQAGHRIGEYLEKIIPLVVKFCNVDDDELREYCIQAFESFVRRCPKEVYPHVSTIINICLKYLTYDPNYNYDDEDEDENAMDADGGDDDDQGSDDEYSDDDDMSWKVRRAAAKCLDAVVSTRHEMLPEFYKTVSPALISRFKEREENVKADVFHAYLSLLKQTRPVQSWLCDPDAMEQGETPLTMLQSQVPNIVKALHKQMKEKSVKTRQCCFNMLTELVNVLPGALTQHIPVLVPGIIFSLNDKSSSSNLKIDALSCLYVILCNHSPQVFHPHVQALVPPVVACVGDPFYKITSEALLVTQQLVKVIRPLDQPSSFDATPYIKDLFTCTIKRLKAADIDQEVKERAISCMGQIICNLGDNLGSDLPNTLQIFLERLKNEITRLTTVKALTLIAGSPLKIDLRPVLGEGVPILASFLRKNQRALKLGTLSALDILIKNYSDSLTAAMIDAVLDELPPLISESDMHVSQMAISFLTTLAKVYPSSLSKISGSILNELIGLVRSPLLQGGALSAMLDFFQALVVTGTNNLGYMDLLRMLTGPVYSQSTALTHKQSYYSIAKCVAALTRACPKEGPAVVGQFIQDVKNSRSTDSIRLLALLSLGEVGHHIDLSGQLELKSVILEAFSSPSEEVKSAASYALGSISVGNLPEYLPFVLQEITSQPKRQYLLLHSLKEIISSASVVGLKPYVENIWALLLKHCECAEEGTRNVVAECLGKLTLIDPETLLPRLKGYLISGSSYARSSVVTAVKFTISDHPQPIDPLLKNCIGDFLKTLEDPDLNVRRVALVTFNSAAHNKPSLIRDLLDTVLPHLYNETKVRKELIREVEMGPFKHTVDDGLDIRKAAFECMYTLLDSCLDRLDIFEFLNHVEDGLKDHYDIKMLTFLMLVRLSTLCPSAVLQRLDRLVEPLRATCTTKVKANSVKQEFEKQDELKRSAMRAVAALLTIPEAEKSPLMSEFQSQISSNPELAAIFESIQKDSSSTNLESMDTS
Sequence of UniProt Q7Z7L1 (Q7Z7L1 whole entry, looked up): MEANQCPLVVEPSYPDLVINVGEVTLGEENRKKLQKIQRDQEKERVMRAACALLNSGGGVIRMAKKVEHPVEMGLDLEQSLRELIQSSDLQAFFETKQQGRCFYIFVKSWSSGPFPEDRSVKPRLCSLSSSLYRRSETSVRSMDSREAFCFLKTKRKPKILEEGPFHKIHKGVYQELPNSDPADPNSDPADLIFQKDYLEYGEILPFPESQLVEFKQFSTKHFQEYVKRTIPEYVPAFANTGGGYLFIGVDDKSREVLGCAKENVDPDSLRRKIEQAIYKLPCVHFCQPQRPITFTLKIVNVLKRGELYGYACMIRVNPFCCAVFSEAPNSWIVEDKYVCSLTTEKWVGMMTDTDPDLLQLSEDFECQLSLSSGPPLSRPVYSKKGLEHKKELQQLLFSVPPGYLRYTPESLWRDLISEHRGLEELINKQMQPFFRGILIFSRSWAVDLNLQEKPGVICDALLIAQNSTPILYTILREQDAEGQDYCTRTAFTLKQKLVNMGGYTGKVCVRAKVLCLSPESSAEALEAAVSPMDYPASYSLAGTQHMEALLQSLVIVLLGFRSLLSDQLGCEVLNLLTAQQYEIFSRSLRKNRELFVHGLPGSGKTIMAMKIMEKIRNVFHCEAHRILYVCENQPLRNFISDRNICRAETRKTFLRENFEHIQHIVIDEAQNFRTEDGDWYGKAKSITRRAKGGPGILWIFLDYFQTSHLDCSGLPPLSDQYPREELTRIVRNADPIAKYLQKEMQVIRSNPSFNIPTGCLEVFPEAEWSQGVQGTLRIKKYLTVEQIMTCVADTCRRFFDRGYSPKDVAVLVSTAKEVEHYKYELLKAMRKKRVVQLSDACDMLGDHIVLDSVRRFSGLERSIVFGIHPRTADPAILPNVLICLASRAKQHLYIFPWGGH
Sequence of UniProt Q86UP2 (Q86UP2 whole entry, looked up): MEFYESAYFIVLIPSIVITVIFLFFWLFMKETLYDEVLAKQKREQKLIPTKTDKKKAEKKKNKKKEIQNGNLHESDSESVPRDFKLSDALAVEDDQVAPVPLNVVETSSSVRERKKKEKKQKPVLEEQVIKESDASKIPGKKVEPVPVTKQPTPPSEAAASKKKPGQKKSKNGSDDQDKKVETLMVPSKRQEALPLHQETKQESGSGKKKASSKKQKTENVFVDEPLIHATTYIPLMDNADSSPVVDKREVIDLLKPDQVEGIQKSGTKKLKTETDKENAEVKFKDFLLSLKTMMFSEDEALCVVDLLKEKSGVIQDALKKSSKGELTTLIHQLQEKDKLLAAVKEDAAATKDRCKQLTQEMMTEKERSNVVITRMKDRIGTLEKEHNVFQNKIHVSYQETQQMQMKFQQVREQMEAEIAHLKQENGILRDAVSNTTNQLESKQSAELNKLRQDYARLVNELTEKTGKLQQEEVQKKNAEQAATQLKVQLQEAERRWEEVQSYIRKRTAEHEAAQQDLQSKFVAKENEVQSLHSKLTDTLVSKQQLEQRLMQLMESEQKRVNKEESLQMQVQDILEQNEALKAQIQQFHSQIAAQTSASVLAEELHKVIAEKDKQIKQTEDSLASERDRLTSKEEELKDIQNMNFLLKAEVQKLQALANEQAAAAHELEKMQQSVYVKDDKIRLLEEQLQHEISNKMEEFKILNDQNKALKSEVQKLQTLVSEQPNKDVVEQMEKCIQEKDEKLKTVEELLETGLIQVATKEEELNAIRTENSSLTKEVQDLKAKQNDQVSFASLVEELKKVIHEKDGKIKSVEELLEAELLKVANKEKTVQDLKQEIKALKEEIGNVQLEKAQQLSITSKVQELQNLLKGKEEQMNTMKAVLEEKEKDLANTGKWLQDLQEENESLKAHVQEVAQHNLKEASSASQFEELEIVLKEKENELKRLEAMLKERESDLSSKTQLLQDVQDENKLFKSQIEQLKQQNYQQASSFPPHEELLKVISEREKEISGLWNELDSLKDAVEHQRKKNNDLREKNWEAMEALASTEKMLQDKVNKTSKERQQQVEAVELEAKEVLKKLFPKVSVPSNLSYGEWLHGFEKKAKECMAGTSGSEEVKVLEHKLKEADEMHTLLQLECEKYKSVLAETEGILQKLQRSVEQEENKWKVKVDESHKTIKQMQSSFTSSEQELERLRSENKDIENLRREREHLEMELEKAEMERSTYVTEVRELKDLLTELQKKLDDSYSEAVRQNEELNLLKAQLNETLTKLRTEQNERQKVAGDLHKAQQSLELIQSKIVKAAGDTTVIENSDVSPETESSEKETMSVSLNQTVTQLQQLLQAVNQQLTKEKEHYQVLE
Sequence of UniProt Q8IWD4 (Q8IWD4 whole entry): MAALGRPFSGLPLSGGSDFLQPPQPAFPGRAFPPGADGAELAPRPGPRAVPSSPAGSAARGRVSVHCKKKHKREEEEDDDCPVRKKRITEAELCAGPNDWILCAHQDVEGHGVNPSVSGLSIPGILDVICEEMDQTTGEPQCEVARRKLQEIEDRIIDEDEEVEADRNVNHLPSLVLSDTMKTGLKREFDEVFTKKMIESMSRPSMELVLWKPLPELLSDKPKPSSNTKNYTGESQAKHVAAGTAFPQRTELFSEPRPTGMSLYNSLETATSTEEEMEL
Sequence of UniProt Q8TEV9 (Q8TEV9 whole entry): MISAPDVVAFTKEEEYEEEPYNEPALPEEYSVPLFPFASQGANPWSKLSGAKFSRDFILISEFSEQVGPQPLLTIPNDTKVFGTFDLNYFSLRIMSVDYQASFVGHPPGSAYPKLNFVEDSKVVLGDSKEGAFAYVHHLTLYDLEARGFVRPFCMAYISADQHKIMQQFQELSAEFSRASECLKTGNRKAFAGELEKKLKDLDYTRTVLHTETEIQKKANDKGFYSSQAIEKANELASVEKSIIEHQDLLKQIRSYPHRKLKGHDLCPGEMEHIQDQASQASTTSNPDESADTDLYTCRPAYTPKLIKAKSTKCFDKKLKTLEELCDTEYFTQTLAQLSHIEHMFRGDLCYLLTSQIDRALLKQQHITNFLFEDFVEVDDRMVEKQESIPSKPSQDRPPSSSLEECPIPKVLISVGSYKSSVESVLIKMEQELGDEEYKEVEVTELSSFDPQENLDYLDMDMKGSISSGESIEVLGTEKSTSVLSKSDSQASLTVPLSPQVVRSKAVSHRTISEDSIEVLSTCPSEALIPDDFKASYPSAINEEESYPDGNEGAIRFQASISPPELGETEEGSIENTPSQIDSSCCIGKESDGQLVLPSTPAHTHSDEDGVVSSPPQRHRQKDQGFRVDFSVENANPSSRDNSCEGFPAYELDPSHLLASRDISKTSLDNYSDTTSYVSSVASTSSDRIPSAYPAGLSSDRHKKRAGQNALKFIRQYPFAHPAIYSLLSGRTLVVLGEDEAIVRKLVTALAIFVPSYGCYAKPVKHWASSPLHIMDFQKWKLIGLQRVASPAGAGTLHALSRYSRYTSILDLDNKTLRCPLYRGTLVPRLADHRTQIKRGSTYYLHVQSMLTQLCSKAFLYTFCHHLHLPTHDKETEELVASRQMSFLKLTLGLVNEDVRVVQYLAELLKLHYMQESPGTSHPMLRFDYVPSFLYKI

Target | log2 ratio of iodoacetamide-alkyne labeling
UBR1 C1603 (UniProt Q8IWV7) | 0.433 (inactive)
IPO4 C350 (UniProt Q8TEX9) | 0.564 (inactive)
UniProt Q7LBC6_C1451 | 0.513 (inactive)
UniProt Q7RTV0_C61 | 0.11 (inactive)
UniProt Q8WZA9_C504 | 0.0403 (inactive)
SMCR8 C644 (UniProt Q8TEV9) | 0.488 (inactive)
UniProt Q7Z2T5_C265 | 0.161 (inactive)
CAND1 C1153 (UniProt Q86VP6) | 0.443 (inactive)
PHF10 C134 (UniProt Q8WUB8) | 0.0674 (inactive)
UniProt Q8NFC6_C2164 | 0.286 (inactive)
UniProt Q8WU20_C415 | 0.241 (inactive)
DDX1 C110 (UniProt Q92499) | 0.315 (inactive)
KTN1 C1105 (UniProt Q86UP2) | 0.28 (inactive)
ANKRD11 C1845 (UniProt Q6UB99) | 1.24 (active)
HSDL2 C11 (UniProt Q6YN16) | 0.0294 (inactive)
UniProt Q7LBC6_C1212 | 0.571 (inactive)
ZNF746 C425 (UniProt Q6NUN9) | 0.385 (inactive)
USP9X C1061 (UniProt Q93008) | 0.0678 (inactive)

Target | log2 ratio of iodoacetamide-alkyne labeling
ADO C258 (UniProt Q96SZ5) | 0.15 (inactive)
DIS3L2 C312 (UniProt Q8IYB7) | 0.226 (inactive)
IRF2BP1 C363 (UniProt Q8IU81) | 0.0738 (inactive)
UniProt Q969V6_C326 | 1.42 (active)
UniProt Q8IX01_C656 | 2.27 (active)
SLFN11 C126 (UniProt Q7Z7L1) | 0.146 (inactive)
ANKRD40 C358 (UniProt Q6AI12) | 1.2 (active)
HEATR3 C173 (UniProt Q7Z4Q2) | 0.137 (inactive)
UniProt Q86Y56_C173 | 0.779 (inactive)
MACROD1 C199 (UniProt Q9BQ69) | -0.0967 (inactive)
LUZP1 C594 (UniProt Q86V48) | 1.19 (active)
UniProt Q96BD8_C10 | 0.363 (inactive)
CCDC117 C81 (UniProt Q8IWD4) | 1.66 (active)
VPS8 C1371 (UniProt Q8N3P4) | 0.234 (inactive)
NSD1 C1689 (UniProt Q96L73) | 0.216 (inactive)
DNAJB14 C77 (UniProt Q8TBM8) | 1.08 (active)
CEP135 C316 (UniProt Q66GS9) | 0.0231 (inactive)
